Bioassay records from PubChem BioAssay.
Hits are enriched below; roughly 1.2% of the tested compounds scored in any of these assays.
GRK2 aptamer HTS: compounds blocking aptamer binding on GRK2 – biochemical, human GRK2, bead flow cytometry, HTS, primary screen; Beta-adrenergic receptor kinase 1 (Homo sapiens), P25098; FAM-aptamer displacement from GRK2; inhibition of aptamer binding, % at 10 µM; 330,000 tested, 0.59% active; AID 488847, 2010;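 active means inhibition of aptamer binding above 40%, roughly 3 SD of noise, on plates passing a quality check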;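 further: median bead fluorescence of bound FAM aptamer so fluorescent compounds give negative values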
NTR1 agonist: agonists of human NTR1, primary screen, imaging, U2OS cells, beta-arrestin-GFP, high content. NTR1-U2OS beta-arrestin-GFP spot imaging, agonist mode. activation, % at 20 µM. 330,000 tested, 0.17% active. AID 493036, 2011;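 active means activation at or above 40% of the spot to cytoplasm intensity ratio, with at least 20 cells analyzed; inconclusive means wells under 20 cells, flagged as cytotoxic or low count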;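 further: 0% = DMSO without peptide and 100% = 100 nM NTR1 peptide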
Target sequence (P30989 whole entry, looked up): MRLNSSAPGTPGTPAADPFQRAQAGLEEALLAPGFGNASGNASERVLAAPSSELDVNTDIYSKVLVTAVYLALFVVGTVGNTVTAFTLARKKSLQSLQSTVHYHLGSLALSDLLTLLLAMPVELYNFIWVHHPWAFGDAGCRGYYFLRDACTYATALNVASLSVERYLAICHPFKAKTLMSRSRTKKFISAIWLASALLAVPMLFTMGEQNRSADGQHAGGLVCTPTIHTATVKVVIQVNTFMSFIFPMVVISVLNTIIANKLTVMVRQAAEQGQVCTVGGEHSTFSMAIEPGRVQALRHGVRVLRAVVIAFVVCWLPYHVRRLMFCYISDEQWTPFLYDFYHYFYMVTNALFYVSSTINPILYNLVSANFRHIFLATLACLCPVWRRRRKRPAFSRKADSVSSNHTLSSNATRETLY
Platelet DG rel: inhibitors of platelet dense granule secretion, primary screen, cell-based, MLPCN, human platelets | human platelet-rich plasma, SFLLRN dense granule ATP release, luminescence | inhibition, %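 (compounds screened at 7.5 µM in platelet-rich plasma)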 | 300,000 tested, 0.22% active | AID 1663, 2009;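 active means mean replicate score, as percent of positive control, at or above 50; inconclusive means mean below 50 but at least one replicate at or above 50; inactive means mean and every replicate below 50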
beta cell repl: inducers of MIN6 beta-cell proliferation, primary screen, ATP luminescence, uHTS; MIN6 cells proliferation, ATPlite luminescence, 48 h; cells starved in 0.2% serum; 100% = growth in 10% serum; proliferation, % at 10 µM; 330,000 tested, 0.29% active; AID 2380, 2010;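 active means compounds whose signal lies at least 3.5 SD above the mean of all wells on their plate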;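 further: 0% = DMSO-treated cells in low-serum medium and 100% = 10% serum control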
* marks the source's active call; other numbers are inactive results.

For CCc1cccc(CC)c1NC(=O)COC(=O)c1cccc(-c2ccc(OC(C)=O)cc2)c1 the results were GRK2 aptamer HTS 100*, NTR1 agonist -2, Platelet DG rel 6 and beta cell repl 0.
For C=C(C)CN=C1SC(C(=O)Nc2sc3c(c2C(=O)OC)CCC3)C(N)=C1C(N)=O (configuration not stated) the results were GRK2 aptamer HTS 0, NTR1 agonist 20, Platelet DG rel -6 and beta cell repl 0.
Cc1ccc(C(=O)N2CCC(C(=O)c3ccc(Cl)cc3)CC2)cc1 was read as GRK2 aptamer HTS 4, NTR1 agonist 0, Platelet DG rel -4 and beta cell repl -1.
Screening O=C1CCC(c2ccc(-n3ccnc3)cc2)=NN1 returned GRK2 aptamer HTS 0, NTR1 agonist 0, Platelet DG rel 82* and beta cell repl 7.
Screening CC(=O)Oc1ccc(-c2cccc(C(=O)O)c2)cc1 returned GRK2 aptamer HTS 1, NTR1 agonist -2, Platelet DG rel 0 and beta cell repl 0.
`OC(CNCCc1ccc(C(F)(F)F)cc1)COC(c1ccccc1)c1ccccc1` (configuration not stated) gave GRK2 aptamer HTS 5, NTR1 agonist 66*, Platelet DG rel -4 and beta cell repl -7.
COc1ccc(NC(=O)c2ccccn2)cc1 was read as GRK2 aptamer HTS 0, NTR1 agonist 0, Platelet DG rel 58* and beta cell repl -3.
Screening O=C(O)c1cc(N/N=C/c2ccc(-c3ccccc3)cc2)ccc1Cl returned GRK2 aptamer HTS 43* and Platelet DG rel -28.
Screening Nc1cc(=O)[nH]c(=O)n1CCc1ccccc1 returned GRK2 aptamer HTS 0, NTR1 agonist 0, Platelet DG rel -7 and beta cell repl -1.
Screening CN1C(=O)C(C)(C)c2cc(S(=O)(=O)N3CCN(c4ccccc4F)CC3)ccc21 returned GRK2 aptamer HTS 1, NTR1 agonist 1, Platelet DG rel -3 and beta cell repl 2.
For COc1ccc(N2CCN(c3nc4c(c(=O)n(C)c(=O)n4C)n3Cc3ccccc3)CC2)cc1 the results were GRK2 aptamer HTS 0, NTR1 agonist 1, Platelet DG rel 50* and beta cell repl 0.
For Cc1nn(C)cc1CNC(=O)C1CCC(=O)N(CC2CCCCC2)C1 (configuration not stated) the results were GRK2 aptamer HTS 38, NTR1 agonist 1, Platelet DG rel 56* and beta cell repl -1.
Screening C[C@@H]1O[C@@H](O[C@@H]2C(=O)c3c(O)cc(O)cc3O[C@H]2c2ccc(O)c(O)c2)[C@H](O)[C@H](O)[C@H]1O returned GRK2 aptamer HTS 3, NTR1 agonist 3 and beta cell repl 2.
`N#Cc1ccc(N[C@@H]2CCN3C(=O)c4ccccc4[C@@H]3C[C@H]2O)cc1` gave GRK2 aptamer HTS 17 and NTR1 agonist 1.
For O=C(CSc1ncccc1-c1nc2ccccc2[nH]1)Nc1ccc2c(c1)OCCO2 the results were GRK2 aptamer HTS 0, NTR1 agonist -2, Platelet DG rel -49 and beta cell repl 0.
C#CCOCCOCCOCCNc1nc(N2CCN(C(=O)[C@H](CCCCN)n3cc(CCCC)nn3)CC2)nc(N2CCN(C(=O)[C@H](Cc3ccc(O)cc3)n3cc(CCO)nn3)CC2)n1 was read as GRK2 aptamer HTS 47*, NTR1 agonist -4, Platelet DG rel -4 and beta cell repl -1.
Screening COc1ccc(N2CCN(C(=O)COC(=O)Cc3c(F)cccc3Cl)CC2)cc1 returned GRK2 aptamer HTS 2, NTR1 agonist -1, Platelet DG rel 4 and beta cell repl -1.
Screening Cc1ccc(N2C(=O)c3ccccc3C2Nc2ccccc2F)nc1 (configuration not stated) returned GRK2 aptamer HTS 0, NTR1 agonist 3, Platelet DG rel -1 and beta cell repl 6.
`O=C(NC(=S)Nc1ccc2oc(=O)ccc2c1)c1cc2ccccc2o1` gave NTR1 agonist 6, Platelet DG rel -4 and beta cell repl -6.
For Cc1ccc(Oc2nc3ccccn3c(=O)c2/C=C(\C#N)C(=O)NC2CCS(=O)(=O)C2)c(C)c1 (configuration not stated) the results were GRK2 aptamer HTS 2, NTR1 agonist 1, Platelet DG rel 51* and beta cell repl -3.
C/C(=C\C(=O)OCC(=O)NCc1ccccc1)C(=O)OCC(=O)NCc1ccccc1 was read as GRK2 aptamer HTS 80*, NTR1 agonist 0, Platelet DG rel -12 and beta cell repl 0.
For COc1ccc(OC)c(NC(=O)CN2C(=O)C(C)N(c3ccc(C)cc3)C2=O)c1 (configuration not stated) the results were GRK2 aptamer HTS 5, NTR1 agonist 0 and beta cell repl 0.
COc1cccc(/C=N/NC(=O)c2ccoc2C)c1O was read as GRK2 aptamer HTS 1, NTR1 agonist 2, Platelet DG rel 98* and beta cell repl -5.
`Fc1ccc(/C=C2\CCCC3=C2Nc2ncnn2C3c2ccc(F)cc2)cc1` (configuration not stated) gave GRK2 aptamer HTS 3, NTR1 agonist 46*, Platelet DG rel -1 and beta cell repl -6.
CCOc1ccc2nc(NC(=O)c3ccco3)sc2c1 was read as GRK2 aptamer HTS 0, NTR1 agonist 2, Platelet DG rel 50* and beta cell repl -3.
CCOc1ccc(OCc2ccc(C(=O)NCc3cccnc3)o2)cc1 was read as GRK2 aptamer HTS 4, NTR1 agonist 0, Platelet DG rel 70* and beta cell repl 6.
`COCCCNC(=O)c1c(N)n(-c2ccccc2)c2nc3ccccc3nc12` gave GRK2 aptamer HTS 1, NTR1 agonist 3, Platelet DG rel 4 and beta cell repl -3.
Cc1cc(C(=O)OCC(=O)Nc2ccccc2C(F)(F)F)on1 was read as GRK2 aptamer HTS 2, NTR1 agonist 0 and beta cell repl -4.
For CCOc1ccccc1C1C2C(=O)N(c3ccccc3)C(=O)C2ON1c1ccccc1 (configuration not stated) the results were GRK2 aptamer HTS 94*, NTR1 agonist 1, Platelet DG rel 8 and beta cell repl 0.
For CN(CC(=O)Nc1cccc(F)c1)C(=O)c1ccc(COc2ccccc2)cc1 the results were GRK2 aptamer HTS 0, NTR1 agonist 0, Platelet DG rel -15 and beta cell repl -3.
For O=C(Cn1cccc1)N1CCN(c2ccc(F)cc2)CC1 the results were GRK2 aptamer HTS 4, NTR1 agonist 1, Platelet DG rel 56* and beta cell repl -1.
Screening C/C(=N\NC(=O)c1nnn(-c2nonc2N)c1CN1CCc2ccccc21)c1ccccc1O returned GRK2 aptamer HTS 0, NTR1 agonist 4, Platelet DG rel -6 and beta cell repl -8.
`Cc1nc2cc(C(=O)OCC(=O)NC34CC5CC(CC(C5)C3)C4)ccc2n1-c1ccccc1` gave GRK2 aptamer HTS 41*, NTR1 agonist 3, Platelet DG rel 14 and beta cell repl 0.
